Reference: PubChem BioAssay (NCATS)
Inconclusive results are not listed. Where a call stands in place of a potency, no number is given. Calls of active or inactive are those of the source. The call rests on the fitted dose curve; in most records, active means well fitted cell-killing curve with a large enough effect; inconclusive means small, poorly fitted or top-dose-only effect, or effect the other way, or another doubt; inactive means no such curve, though single readings can be large or run the other way.

assay: Identifying Small Molecule Inhibitors of Pancreatic Cancer Stem Cells (A2780, Spheroid) (AID 1259357); conditions: Potency: A2780 spheroid viability; series mostly up to 46.1 µM;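 further: spheroids pre-formed over 14 days in stem cell medium on hydrogel; compound exposure lasted 48 h before the ATP luminescence read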
Description: Progenitor-like cancer cells, often referred to as cancer stem cells (CSC), are believed to be the drivers of therapeutic resistance and rapid recurrence. CSCs are postulated to reside in specific niches characterized by low oxygen tension, limited nutrient supply, and high redox load. Selectively targeting CSC, alone or in combination with cytotoxic agents, as a means to produce durable remissions is an appealing concept. Modeling these cells in in vitro setting is an important step in finding new therapies and/or targets. Multiple reports highlight that forcing cells in culture into 3-dimensionaly architectures (spheroids) re-establishes key progenitor-like transcriptional signatures. Pancreatic cancer is among the diseases with the most dismal outlook which is driven, largely, by recurance following front-line therapies. […] In hopes of deriving new insight into the targeting of these pancreatic CSCs we examined three established pancreatic cancer cell lines in cytotoxicity assays versus a collection of approved and investigational drugs. Importantly, we screened these lines as traditional monolayer (2D) and spheroid (3D) formats to gain an appreciation of agents with differential activity.
Multicellular tumor spheroids from Panc1, MiaPaCa-2, and the primary low-passage tissue culture line SB.06 were seeded in stem cell media (SCM) in nonadherent 6-well plates coated with hydrogel (Corning Life Sciences, Chelmsford, Mass) and pancreatic spheres generated for 14 days before screening. Cells were seeded into 1536-well solid-bottom white tissue culture treated Greiner Bio One Plates (789173-F) using a MultiDrop Combi (Thermofisher Scientific) dispenser and a small sterile cassette. One column was media alone to be used as a :"no cells" control. The plates were then covered with sterilized stainless steel gasketed lids from Kalypsys. After allowing cells to attach for 4 hours, 23 nL of test compound or control (negative control DMSO and positive control 9.2 uM Bortezomib-final) were added from a 1536-well polypropylene compound source plate to each well using a 1536 head pin tool from Kalypsys. Cells were then incubated for 48 hours at 37C, 95% relative humidity and 5% CO2. After 48 hours, plates were removed from the incubator and 3 uL of CellTiter-Glo (Promega) was added using an Aurora Flying Reagent Dispenser Bioraptor. Plates were incubated at room temperature for 10 minutes prior to reading the luminescence on the Viewlux (PerkinElmer). The relative luciferase units are used to calculate the percent activity using the activity of DMSO in the cells and no cells columns for normalization of no inhibition and full inhibition respectively.
Potency means the concentration at half of the fitted maximal effect.

Structure (SMILES)	Potency
OC[C@H]1O[C@@H](n2cnc3c2NC=NC[C@@H]3O)C[C@H]1O	inactive
CC(C)(C)c1cc(C(=O)O)c(NC(=O)Nc2ccc3[nH]ncc3c2)s1	inactive
O=C(Nc1ccccc1-c1cn2c(CN3CCNCC3)csc2n1)c1cnc2ccccc2n1	inactive
COc1cc(Nc2ncc(F)c(Nc3ccc4c(n3)NC(=O)C(C)(C)O4)n2)cc(OC)c1OC	inactive
O=c1cc(N2CCOCC2)oc2c(-c3cccc4c3sc3ccccc34)cccc12	26.4 µM (active)
CC(C)(C)C(=O)Oc1ccc2c(c1)nc(NC(=O)c1cccc([N+](=O)[O-])c1)n2CCCO	inactive
CC(=O)N(C)C1(c2ccccc2)CCN(CCC[C@]2(c3ccc(Cl)c(Cl)c3)CCCN(C(=O)c3ccccc3)C2)CC1	18.7 µM (active)
CCOc1ccc(Nc2nc(-c3c(C)nc4ccccn34)cs2)cc1	0.296 µM (active)
COc1ncc(-c2ccc3nccc(-c4ccnnc4)c3c2)cc1NS(=O)(=O)c1ccc(F)cc1F	0.132 µM (active)
CCOC(CN1C(=O)[C@](CC(=O)Nc2ccc(C)cc2)(NC(=O)Nc2ccc(C)cc2)c2ccccc21)OCC	0.0059 µM (active)
CC(C)(C)COc1ccc(-n2cc(C(=O)O)cn2)cc1C#N	inactive
COc1cc2ncnc(-n3nc(-c4ccccn4)nc3N)c2cc1OC	inactive
O=C1C(Cl)=C(NCCN2CCOCC2)C(=O)c2ncccc21	9.35 µM (active)
CN1CCN(CCOc2cc(OC3CCOCC3)c3c(Nc4c(Cl)ccc5c4OCO5)ncnc3c2)CC1	inactive
